The campaign covered roughly 320,000 compounds. About 2,100 (0.66%) were called active. About 53% were inconclusive and are not listed. Calls come from the whole dose curve; as a rule, active = well fitted inhibition curve with a large enough effect in the signal ratio, with a control signal flat (not every such curve was filed as active); inconclusive = small, poorly fitted or top-dose-only effect, or effect the other way, or a change in a side signal; inactive = flat fitted curve, though single readings scatter; the % refers to the signal ratio. This excerpt belongs to a sample that is enriched for actives.
experiment: qHTS Assay for Lipid Storage Modulators in Drosophila S3 Cells; conditions: BODIPY lipid droplet fluorescence, 18-24 h, cells fed with added oleic acid; cell number change: measured here: cell count max response; series mostly up to 46.1 µM; lipid storage change, negative = inhibition: at the top concentration;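 for cell number change: cells counted by Cell Tracker Red CMTPX staining in the red channel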; for lipid storage change, negative = inhibition: % is set by controls: 0 for no effect and ±100 for the full control effect
How it was run: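 Drosophila S3 cells got compounds at several concentrations plus oleic acid (400 uM solution). Laser-scanning cytometry with 488 nm excitation read lipid droplets at 500-530 nm and cells at 575-640 nm. Percent activity was relative to 20 uM Triacsin C.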
Potency is the fitted concentration of half-maximal effect.

SMILES | outcome | cell number change [%] | lipid storage change, negative = inhibition | Potency
CCN1CCN(C(=O)Cc2ccccc2OC)CC1 | – | 5.49 | 6.25% (inactive) | –
O=C(CN1C(=O)CN=C(c2ccccc2)c2ccccc21)NCc1ccco1 | inactive | 7.88 | – | –
CCOP(=O)(OCC)C(Cc1ccccc1)NC(C)=O (centres undefined) | – | 6.58 | -8.92% (inactive) | –
O=C(Nc1ccc(F)cc1)N1CC2CC(C1)c1cccc(=O)n1C2 (centres undefined) | – | -3.93 | -5.85% (inactive) | –
COc1ccccc1CCNC(=O)CCC(=O)N1CC2C[C@@H](C1)Cn1c2cccc1=O | – | 14.1 | 0.891% (inactive) | –
O=C1NC(=O)C(Cc2cccs2)C(=O)N1 | – | -13 | – | 25.9 µM (active)
CN1CCN(CC(=O)Nc2ccc(Cl)cc2C(=O)c2ccccc2)CC1 | inactive | -6.92 | – | –
C=CCn1c(O)c(/C=C/C=Nc2ccccc2)c(=O)[nH]c1=O | inactive | – | – | –
C[C@]12CCC3[C@@H](CC[C@H]4C[C@@H](O)CC[C@]34C)C1CCC2=O (some centres undefined) | inactive | 15.3 | – | –
O=c1[nH]c(=O)n(-c2ccccc2)c(O)c1/C=C/C=Nc1ccccc1 | – | 0.688 | -2.42% (inactive) | –
CC(C)(C)N(NC(=O)c1ccccc1)C(=O)c1ccccc1 | – | 1.15 | 3.31% (inactive) | –
CCN1C[C@]2(C)CC[C@H](O)[C@]34C1[C@H](C[C@H]23)[C@@]1(O)C[C@H](OC)[C@H]2C[C@@H]4[C@@H]1C2O (some centres undefined) | – | -19.2 | -5.48% (inactive) | –
Cc1cc(OCC(=O)NCc2ccncc2)c2c3c(c(=O)oc2c1)CCC3 | inactive | -10.8 | – | –
Cc1cc(O)c(CN2CC=C(c3ccccc3)CC2)cc1C(C)C | – | – | – | 18.4 µM (active)
CNP1(NC)=NC(C(F)(F)F)=NC(C(F)(F)F)=N1 | – | – | -21.3% (inactive) | –
O=C(Cn1c(=O)n(CC2CS2)c2ccccc21)N1CCCCCC1 (centres undefined) | – | 9.44 | 1.02% (inactive) | –
N#Cc1ccc(Cn2cc(C=O)c3ccccc32)cc1 | – | 15.7 | 11.2% (inactive) | –
COc1cccc(N(C(C)=O)C2=NCCCS2)c1 | – | 4.22 | -1.29% (inactive) | –
Cc1ccc(-n2c(O)c(/C=N/NC(=O)c3ccncc3)c(=O)[nH]c2=O)cc1 | – | -2.6 | -4.67% (inactive) | –
Cn1c(O)c(C=NC2CCCCC2)c(=O)[nH]c1=S | – | 4.27 | 4.55% (inactive) | –

SMILES | outcome | cell number change [%] | lipid storage change, negative = inhibition | Potency
CN1CCN(c2ccc(C=O)cc2)CC1 | – | -17.6 | – | 23.1 µM (active)
Cc1cc(NCCN)nc2ccccc12 | inactive | 15.7 | – | –
O=C(Nc1ccc(Cl)cc1)N1CC2CC(C1)c1cccc(=O)n1C2 (centres undefined) | – | -2.6 | – | 1.84 µM (active)
CCCCn1c(O)c(C(C)=NCCCN(CC)CC)c(=O)[nH]c1=O | – | -0.0737 | – | 23.1 µM (active)
O=P(C(Cl)Cl)(N1CCOCC1)N1CCOCC1 | – | 3.63 | -15.3% (inactive) | –
Cc1ccc(N2C(=O)/C(=C/c3ccc(CN(CCC#N)S(C)(=O)=O)o3)C(=O)NC2=S)cc1 | – | 9.59 | -8.75% (inactive) | –
COc1ccc(OC)c(NP(=O)(Oc2ccc(Cl)cc2)Oc2ccc(Cl)cc2)c1 | – | 16.2 | 8.47% (inactive) | –
CC(=O)c1cc(C(C)=O)c(C)[n+](C)c1C | – | 12.6 | 3.6% (inactive) | –
CCN(CC)C(=O)c1ccc(NC(=O)c2cn(-c3ccccc3)nc2-c2ccc(OC)cc2)cc1 | – | -6.07 | – | 2.31 µM (active)
CCCCCCn1c(=O)c(C(=O)Nc2ncccc2O)c(O)c2ccccc21 | – | -21.9 | – | 7.31 µM (active)
COC(=O)C1=C(c2ccccc2OCc2ccccc2)C[C@@H]2CC[C@H]1N2C(=O)NCc1ccc(N(C)C)cc1 | – | -7.57 | – | 23.1 µM (active)
CC#CP(=O)(OCC)C(O)(c1ccccc1)C(F)(F)F (centres undefined) | – | – | – | 10.3 µM (active)
Cc1ccc(/C=C2/C(=O)NC(=O)N(CCc3ccc(F)cc3)C2=O)o1 | – | -2.41 | -1.73% (inactive) | –
C/C(=N\NC(=S)Nc1ccccc1)c1c(O)n(C)c(=O)n(C)c1=O | – | – | 15.8% (inactive) | –
CN1CCc2c([nH]c3ccccc23)C1 | – | -7.02 | -12% (inactive) | –
COc1ccc(-n2c(O)c(C(C)=NCCN3CCNCC3)c(=O)[nH]c2=O)cc1 | – | -2.05 | -10.9% (inactive) | –
COC(=O)C1=C(c2cccc(OCc3ccccc3)c2)C[C@@H]2CC[C@H]1N2C(=O)NCc1ccccc1OC | inactive | -22.5 | – | –
Cc1nn(CC(C)C)c(Cl)c1C(=O)NC1CCC(C)CC1 (centres undefined) | – | – | 16.6% (inactive) | –
COc1cc(/C=C2\C(=O)NC(=O)N(c3ccccc3)C2=O)cc(OC)c1OC | – | – | – | 0.731 µM (active)
O=C(Nc1ccc(Cl)cc1C(=O)c1ccccc1)c1ccco1 | – | 16.6 | 1.66% (inactive) | –

SMILES | outcome | cell number change [%] | lipid storage change, negative = inhibition | Potency
O=C(Nc1ccc(Cl)c(Cl)c1)c1ccco1 | – | 4.2 | – | 14.6 µM (active)
CCOc1cccc(CNCCc2c(C)[nH]c3ccc(OC(F)(F)F)cc23)c1O | – | -1.8 | -20.3% (inactive) | –
COc1c(C)cc(C(=O)C2CCCN(Cc3cnc(C)s3)C2)cc1C (centres undefined) | – | 0.299 | 4.49% (inactive) | –
O=C(Nc1ccc(OC(=O)N2CCCC2)cc1)N1CCOCC1 | – | 2.4 | 0.334% (inactive) | –
Cc1ccc(N=Cc2c(O)n(C)c(=O)n(C)c2=O)cc1 | inactive | -14 | – | –
CC(=O)c1ccc(OC(=O)N(C)c2ccccc2)cc1 | – | 4.78 | 10.1% (inactive) | –
COc1ccc(Oc2c(C)oc3cc(OC(=O)N(C)C)ccc3c2=O)cc1 | – | 27.6 | 3.93% (inactive) | –
CCCNS(=O)(=O)c1ccc(OCC(=O)N2CCN(Cc3ccc4c(c3)OCO4)CC2)c(C)c1 | – | -6.04 | -21.8% (inactive) | –
COc1cc(C=C2C(=O)NC(=O)NC2=O)cc(OC)c1OC | – | 8.46 | 7.23% (inactive) | –
Cc1ccccc1-[n+]1c(-c2ccccc2)cc(-c2ccccc2)cc1-c1ccccc1 | – | – | – | 23.1 µM (active)
ON1C2CCCCC2N(O)C1c1ccccc1 (centres undefined) | inactive | – | – | –
CCOC(=O)c1nc2ccccc2c(=O)n1-c1cccc(C)c1 | inactive | – | – | –
CCCCOP(=O)(CN1CCOCC1)OCCCC | inactive | – | – | –
Cc1cccc(-n2c(/C=C/c3ccccn3)nc3ccccc3c2=O)c1 | inactive | -12.4 | – | –
C=CCn1c(O)c(C(C)=NC2CCN(Cc3ccccc3)CC2)c(=O)[nH]c1=O | – | 4.94 | 0.565% (inactive) | –
O=C(O)C(O)(c1ccccc1)C1CCCCC1 (centres undefined) | – | -9.04 | 6.74% (inactive) | –
O=c1c2ccccc2ncn1-c1ccc([N+](=O)[O-])c(C(F)(F)F)c1 | – | 7.19 | 12.7% (inactive) | –
CN(C)C(=O)Oc1cccc(NC(=O)c2ccccc2C(F)(F)F)c1 | – | -0.228 | -14.6% (inactive) | –
Cc1c(NC(NC(=O)CF)C(Cl)(Cl)Cl)c(=O)n(-c2ccccc2)n1C (centres undefined) | – | 8.45 | -0.0201% (inactive) | –
CC(C)N1CCC2(CC1)NC(CO)(CO)CO2 | – | 2.89 | 10.4% (inactive) | –

From PubChem BioAssay AID2685 (National Center for Advancing Translational Sciences (NCATS), 2010)
